Data as given in PubChem BioAssay (NCATS).
Several values for one entry are separate records, joined by “and”; a condition that tells them apart may be missing. Equal values may be shown once. Inconclusive results are not listed. The source holds several records for some structures; these can differ, active in one and inactive in another. Activity calls are given as the source filed them. Unless noted, the call rests on the fitted dose curve; in most records, active means well fitted curve in the direction sought with a large enough effect; inconclusive means small, poorly fitted or top-dose-only effect, or another doubt; inactive means no such curve, though single readings can be large; an effect the other way counts as inactive or inconclusive.

Experiments:
[1] = NCATS anti-infectives library activity on HEK293 viability as a counter-qHTS vs the C. elegans viability qHTS (AID 1745854);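 further: HEK293 cells exposed to compounds for 24 hr before the viability read; on the % scale 0 is the no-effect control and ±100 the full control effect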
Summary of the method: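 Counter-screen for cytotoxicity: HEK293, 24 hr, 37C, compounds up to 41.7 uM final (a dilution series, 1:5). Readout CellTiter-Glo luminescence, 10 min RT. Digitonin control, 83.3 uM final.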

[2] = biological target: Rap guanine nucleotide exchange factor 3 (Homo sapiens) (UniProt O95398); assay: Confirmatory qHTS for antagonist of cAMP-regulated guanine nucleotide exchange factor 3 (EPAC1) (AID 1645880); further: nearly all actives have a fitted effect of over 55% in size; further: potency means the concentration at half of the fitted maximal effect
Summary of the method: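 Released BODIPY-GDP fluoresces less than Rap1-bound BODIPY-GDP; the signal is followed at 480/540 nm at 5-min intervals over 30 min, after 5 min at room temperature. Reactions contain 100 nM EPAC1, 250 nM RAP1B-BODIPY-GDP and 50 uM GDP; results are normalized to ATA and DMSO.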

[3] = biological target: Rap guanine nucleotide exchange factor 3 (Homo sapiens) (UniProt O95398); assay: Confirmatory qHTS for agonist of cAMP-regulated guanine nucleotide exchange factor 3 (EPAC1) (AID 1645881);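 further: EPAC1 catalysed release of BODIPY-GDP from Rap1B seen as fluorescence loss; 100% = effect of cAMP agonist control; nearly all actives have a fitted effect of over 75% in size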
[4] = biological target: Rap guanine nucleotide exchange factor 4 (Homo sapiens) (UniProt Q8WZA2); assay: Confirmatory qHTS for agonist of cAMP-regulated guanine nucleotide exchange factor 4 (EPAC2) (AID 1645884);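 further: nucleotide exchange releases bodipy-GDP from Rap1 and this lowers its fluorescence; on the % scale 0 is the no-effect control and ±100 the full control effect; nearly all actives have a fitted effect of over 65% in size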
[5] = biological target: Rap guanine nucleotide exchange factor 4 (Homo sapiens) (UniProt Q8WZA2); assay: Confirmatory qHTS for antagonist of cAMP-regulated guanine nucleotide exchange factor 4 (EPAC2) (AID 1645885); further: nearly all actives have a fitted effect of over 25% in size; further: potency means the concentration at half of the fitted maximal effect; on activity change, negative = inhibition: on the % scale 0 is the no-effect control and ±100 the full control effect
[6] = biological target: Rap guanine nucleotide exchange factor 3 (Homo sapiens) (UniProt O95398); assay: Counterscreen qHTS for antagonist of cAMP-regulated guanine nucleotide exchange factor 3 (EPAC1) (AID 1645888); further: % of control where 0% means no effect
Summary of the method: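 Rap1B–BODIPY-GDP (250 nM) with 50 uM GDP; compounds pin-transferred to 9.74 nM–152 uM final (activator) or from 7.32 nM upwards (inhibitor). Fluorescence Ex/Em 480/540 nm read at 5 and 30 min, then after adding cAMP or buffer, at room temperature.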

[7] = biological target: Catechol O-methyltransferase (Homo sapiens) (UniProt P21964); assay: Confirmatory Screen for Target Class Profiling of Small Molecule Inhibitors of Methyltransferases (AID 1745852; calls by dose curve; further: potency means the concentration at half of the fitted maximal effect; on activity change, negative = inhibition: on the % scale 0 is the no-effect control and ±100 the full control effect); conditions: MTase-Glo luminescence, SAH detection, recombinant enzyme; measured here: COMT max response; stronger effect = lower value
[8] = biological target: Guanidinoacetate N-methyltransferase (Homo sapiens) (UniProt Q14353); assay: as above; conditions: MTase-Glo luminescence, SAH detection, recombinant enzyme
[9] = biological target: Nicotinamide N-methyltransferase (Homo sapiens) (UniProt P40261); assay: as above; conditions: MTase-Glo luminescence, SAH detection, recombinant enzyme; measured here: NNMT max response; stronger effect = lower value
[10] = biological target: Phenylethanolamine N-methyltransferase (Homo sapiens) (UniProt P11086); assay: as above; conditions: MTase-Glo luminescence, SAH detection, recombinant enzyme; measured here: PNMT max response; stronger effect = lower value
Sequence of Phenylethanolamine N-methyltransferase (Homo sapiens) (P11086 whole entry, looked up): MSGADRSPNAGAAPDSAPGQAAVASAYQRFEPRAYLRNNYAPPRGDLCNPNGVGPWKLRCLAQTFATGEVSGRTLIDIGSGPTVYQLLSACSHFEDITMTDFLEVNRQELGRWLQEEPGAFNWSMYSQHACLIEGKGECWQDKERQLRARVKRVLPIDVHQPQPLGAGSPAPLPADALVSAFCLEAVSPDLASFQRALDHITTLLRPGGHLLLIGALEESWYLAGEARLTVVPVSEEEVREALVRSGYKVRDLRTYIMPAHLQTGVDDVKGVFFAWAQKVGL

Sequence of Rap guanine nucleotide exchange factor 4 (Homo sapiens) (Q8WZA2 whole entry, looked up): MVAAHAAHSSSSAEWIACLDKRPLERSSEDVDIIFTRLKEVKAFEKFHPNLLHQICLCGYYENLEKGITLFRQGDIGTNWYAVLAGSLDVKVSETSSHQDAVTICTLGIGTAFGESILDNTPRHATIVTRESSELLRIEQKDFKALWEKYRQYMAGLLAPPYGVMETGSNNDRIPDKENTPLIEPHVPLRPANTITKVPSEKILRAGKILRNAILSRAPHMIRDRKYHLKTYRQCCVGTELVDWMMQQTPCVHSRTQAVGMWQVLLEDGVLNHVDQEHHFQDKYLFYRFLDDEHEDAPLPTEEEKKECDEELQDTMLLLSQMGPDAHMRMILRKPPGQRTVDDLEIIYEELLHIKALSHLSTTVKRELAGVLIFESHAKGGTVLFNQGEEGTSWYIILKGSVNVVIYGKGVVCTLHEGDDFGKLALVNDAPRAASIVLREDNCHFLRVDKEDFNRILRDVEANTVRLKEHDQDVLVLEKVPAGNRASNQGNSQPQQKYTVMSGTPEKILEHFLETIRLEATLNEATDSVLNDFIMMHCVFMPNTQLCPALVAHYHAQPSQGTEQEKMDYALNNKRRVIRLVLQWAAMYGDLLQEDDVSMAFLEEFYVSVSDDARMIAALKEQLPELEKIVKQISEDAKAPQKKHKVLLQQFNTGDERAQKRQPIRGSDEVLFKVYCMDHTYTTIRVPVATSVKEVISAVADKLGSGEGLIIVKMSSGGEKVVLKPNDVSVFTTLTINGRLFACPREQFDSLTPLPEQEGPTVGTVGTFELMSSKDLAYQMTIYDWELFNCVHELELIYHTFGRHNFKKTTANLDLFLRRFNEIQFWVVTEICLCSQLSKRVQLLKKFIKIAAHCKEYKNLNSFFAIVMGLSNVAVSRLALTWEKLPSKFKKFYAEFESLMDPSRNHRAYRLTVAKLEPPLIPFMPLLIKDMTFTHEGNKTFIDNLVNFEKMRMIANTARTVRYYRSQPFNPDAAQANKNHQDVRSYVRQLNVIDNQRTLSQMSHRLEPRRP
Sequence of Catechol O-methyltransferase (Homo sapiens) (P21964 whole entry, looked up): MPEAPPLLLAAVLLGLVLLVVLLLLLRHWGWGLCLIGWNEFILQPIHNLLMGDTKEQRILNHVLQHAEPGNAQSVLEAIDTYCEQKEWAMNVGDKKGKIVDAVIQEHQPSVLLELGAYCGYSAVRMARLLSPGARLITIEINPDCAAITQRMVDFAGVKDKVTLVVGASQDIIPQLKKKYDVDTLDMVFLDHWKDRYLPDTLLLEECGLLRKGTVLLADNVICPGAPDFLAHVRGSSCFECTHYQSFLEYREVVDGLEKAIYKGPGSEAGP
Sequence of Rap guanine nucleotide exchange factor 3 (Homo sapiens) (O95398 whole entry, looked up): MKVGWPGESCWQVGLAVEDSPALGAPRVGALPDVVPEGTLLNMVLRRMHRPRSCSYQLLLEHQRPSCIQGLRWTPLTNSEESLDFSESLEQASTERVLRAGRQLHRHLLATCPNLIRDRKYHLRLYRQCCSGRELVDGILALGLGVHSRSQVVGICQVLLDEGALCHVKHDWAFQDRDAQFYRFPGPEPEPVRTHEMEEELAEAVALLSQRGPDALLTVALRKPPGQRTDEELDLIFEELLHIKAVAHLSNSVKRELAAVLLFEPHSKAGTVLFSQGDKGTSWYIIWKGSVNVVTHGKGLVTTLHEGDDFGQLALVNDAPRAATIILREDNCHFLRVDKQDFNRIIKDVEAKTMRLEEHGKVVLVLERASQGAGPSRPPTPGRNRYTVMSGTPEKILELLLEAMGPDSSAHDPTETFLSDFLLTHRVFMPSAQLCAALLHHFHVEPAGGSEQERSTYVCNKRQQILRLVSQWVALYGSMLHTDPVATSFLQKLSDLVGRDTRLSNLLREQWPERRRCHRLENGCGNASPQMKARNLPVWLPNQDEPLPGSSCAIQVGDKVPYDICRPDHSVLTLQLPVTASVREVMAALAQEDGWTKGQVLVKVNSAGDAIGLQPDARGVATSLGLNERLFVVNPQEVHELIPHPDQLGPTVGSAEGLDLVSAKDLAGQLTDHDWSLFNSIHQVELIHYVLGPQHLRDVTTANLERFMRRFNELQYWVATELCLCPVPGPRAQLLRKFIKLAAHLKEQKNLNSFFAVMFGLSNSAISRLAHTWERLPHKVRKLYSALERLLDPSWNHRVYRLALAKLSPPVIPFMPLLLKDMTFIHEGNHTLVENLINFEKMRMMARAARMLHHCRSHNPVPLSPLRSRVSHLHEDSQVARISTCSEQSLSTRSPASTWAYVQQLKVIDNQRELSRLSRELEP
Sequence of Nicotinamide N-methyltransferase (Homo sapiens) (P40261 whole entry, looked up): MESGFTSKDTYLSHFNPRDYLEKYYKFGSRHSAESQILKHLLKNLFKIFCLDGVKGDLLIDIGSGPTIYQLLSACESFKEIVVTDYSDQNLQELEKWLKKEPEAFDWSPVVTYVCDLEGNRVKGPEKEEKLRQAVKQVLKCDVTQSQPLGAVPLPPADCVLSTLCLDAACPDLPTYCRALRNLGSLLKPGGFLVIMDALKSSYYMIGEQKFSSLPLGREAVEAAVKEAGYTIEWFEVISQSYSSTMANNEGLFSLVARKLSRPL

Compound: CC(CN1c2ccccc2Sc2ccccc21)N(C)C (configuration not stated)
- outcome [1]: inactive

Compound: CCCc1c(OCCCCc2nn[nH]n2)ccc(C(C)=O)c1O
- Potency [2]: 55.9 µM (active) and inactive
- Potency [3]: inactive
- Potency [4]: inactive
- Potency [5]: 15.6 µM (active)
- activity change, negative = inhibition [5]: -26.3% [at 12.7 µM] (inactive)
- outcome [6]: inactive

Compound: Cc1cc(N)c2ccccc2[n+]1CCCCCCCCCC[n+]1c(C)cc(N)c2ccccc21
- activity [7]: 2.05%
- activity change, negative = inhibition ([8]; at 57.3 µM (top of the series)): -0.381%
- activity [9]: -23.8%
- activity [10]: 3.98%

Compound: CN(C)CCCN1c2ccccc2Sc2ccc(Cl)cc21
- outcome [1]: inactive

Compound: CCN(CC)C(C)CN1c2ccccc2Sc2ccccc21 (configuration not stated)
- Potency [3]: inactive
- Potency [4]: inactive
- Potency [5]: 55.5 µM (active)

Compound: CCN(CC)CCCC(C)Nc1c2ccc(Cl)cc2nc2ccc(OC)cc12 (configuration not stated)
- Potency [2]: inactive
- Potency [3]: inactive
- Potency [5]: inactive
- activity [7]: -1.98% and -3.74%
- activity change, negative = inhibition ([8]; at 29.8 µM (top of the series)): -0.149%
- activity change, negative = inhibition ([8]; at 57.3 µM (top of the series)): 2.96%
- activity [9]: -11.3% and -15.1%
- activity [10]: 3.56% and -4.16%

Compound: NC(N)=NCCC[C@H](N)C(=O)O
- activity [7]: 6.47%
- activity change, negative = inhibition ([8]; at 57.3 µM (top of the series)): -1.16%
- activity [9]: -0.737%
- activity [10]: 6.66%

Compound: COc1ccc(Cl)cc1C(=O)NCCc1ccc(S(=O)(=O)NC(=O)NC2CCCCC2)cc1
- activity [7]: -8.62%
- activity change, negative = inhibition ([8]; at 57.3 µM (top of the series)): -1.47%
- activity [9]: -22.1%
- activity [10]: -3.2%

Compound: CCOc1nc2cccc(C(=O)O)c2n1Cc1ccc(-c2ccccc2-c2nn[nH]n2)cc1
- outcome [1]: inactive

Compound: CC(C)(O)c1ccccc1CC[C@@H](SCC1(CC(=O)O)CC1)c1cccc(/C=C/c2ccc3ccc(Cl)cc3n2)c1
- Potency [2]: 25 µM (active)
- Potency [3]: inactive
- Potency [4]: inactive
- activity [7]: -3.13%
- activity change, negative = inhibition ([8]; at 57.3 µM (top of the series)): -3.41%
- activity [9]: -24.6%
- activity [10]: -2.75%

Compound: CC(C)(C)[C@]1(O)CCN2C[C@H]3c4ccccc4CCc4cccc(c43)[C@@H]2C1
- activity [7]: -2.14%
- activity change, negative = inhibition ([8]; at 57.3 µM (top of the series)): 6.2%
- activity [9]: -19.3%
- activity [10]: -4.4%

Compound: Cc1ccc2nc(N)[nH]c(=O)c2c1Sc1ccncc1
- activity [7]: -5.5%
- activity change, negative = inhibition ([8]; at 57.3 µM (top of the series)): 2.89%
- activity [9]: 1.11%
- activity [10]: 1.12%

Compound: O=C(O)c1ccccc1O
- outcome [1]: inactive

Compound: CNC(=O)Oc1ccc2c(c1)[C@]1(C)CCN(C)[C@@H]1N2C
- Potency [2]: inactive
- Potency [3]: inactive
- Potency [4]: inactive
- Potency [5]: inactive

Compound: Cc1cc(C(C#N)c2ccc(Cl)cc2)c(Cl)cc1NC(=O)c1cc(I)cc(I)c1O (configuration not stated)
- activity [7]: -21.3%
- Potency [8]: 30.4 µM (active)
- activity [9]: -81.7%
- activity [10]: -74.7%

Compound: COCCOC(=O)C1=C(C)NC(C)=C(C(=O)OC/C=C/c2ccccc2)C1c1cccc([N+](=O)[O-])c1 (configuration not stated)
- Potency [3]: inactive
- Potency [4]: inactive

Compound: NC(=O)c1ncn([C@@H]2O[C@H](CO)[C@@H](O)[C@H]2O)n1
- outcome [1]: inactive

Compound: O=C1Nc2ccc(Cl)cc2[C@@](C#CC2CC2)(C(F)(F)F)O1
- Potency [2]: inactive
- Potency [3]: inactive
- Potency [5]: 44.1 µM (active)
- activity [7]: -1.93%
- activity change, negative = inhibition ([8]; at 57.3 µM (top of the series)): 0%
- activity [9]: -43%
- activity [10]: -2.33%

Compound: CN1CCN(C2Cc3ccccc3Sc3ccc(Cl)cc32)CC1 (configuration not stated)
- activity [7]: 14.6%
- activity change, negative = inhibition ([8]; at 57.3 µM (top of the series)): 8.35%
- activity [9]: -22.8%
- activity [10]: 8.62%

Compound: O=c1cc(CO)occ1O
- outcome [1]: inactive

Compound: NCC(=O)CCC(=O)O
- outcome [1]: inactive

Compound: CC1(C)Oc2ccc(C#N)cc2[C@@H](N2CCCC2=O)[C@@H]1O
- Potency [2]: inactive
- Potency [3]: inactive
- Potency [4]: inactive
- Potency [5]: inactive

Compound: COc1ccc2cc1Oc1ccc(cc1)C[C@H]1c3c(cc4c(c3Oc3cc5c(cc3OC)CCN(C)[C@@H]5C2)OCO4)CCN1C
- outcome [1]: inactive

Compound: CN(C)CC[C@@H](c1ccc(Cl)cc1)c1ccccn1
- activity [7]: -1.71%
- activity change, negative = inhibition ([8]; at 57.3 µM (top of the series)): 2.46%
- activity [9]: -7.31%
- activity [10]: -1.72%

Compound: CCCCc1ncc(/C=C(\Cc2cccs2)C(=O)O)n1Cc1ccc(C(=O)O)cc1
- outcome [1]: inactive

Compound: Cc1ncc(COP(=O)(O)O)c(C=O)c1O
- outcome [1]: inactive

Compound: OCCN1CCN(CCCN2c3ccccc3Sc3ccc(Cl)cc32)CC1
- Potency [2]: inactive
- Potency [3]: inactive

Compound: C[C@]12CC[C@@H]3c4ccc(O)cc4CC[C@H]3[C@@H]1CCC2=O
- activity [7]: -21.5%
- activity change, negative = inhibition ([8]; at 57.3 µM (top of the series)): -1.67%
- activity [9]: -55.7%
- activity [10]: -0.307%

Compound: Nc1nc2c(ncn2CCC(CO)CO)c(=O)[nH]1
- outcome [1]: inactive

Compound: Cc1c(Cl)cccc1Nc1ccccc1C(=O)O
- Potency [3]: inactive
- Potency [4]: inactive
- Potency [5]: 44.1 µM (active)

Compound: O=C(O)c1ccccn1
- outcome [1]: inactive

Compound: Cc1cc2nc3c(=O)[nH]c(=O)nc-3n(C[C@H](O)[C@H](O)[C@H](O)CO)c2cc1C
- Potency [2]: inactive
- Potency [5]: inactive

Compound: CCCCCCCCCCCCCCCC(=O)NCCO
- outcome [1]: inactive
